Data published in PubChem BioAssay (NCATS).
Where “and” joins values, the source holds several entries; their conditions need not be identical. Equal entries are not always repeated. Results filed as inconclusive are left out. Calls of active or inactive are those of the source. Calls come from the whole dose curve; as a rule, active = well fitted curve in the direction sought with a large enough effect; inconclusive = small, poorly fitted or top-dose-only effect, or another doubt; inactive = no such curve, though single readings can be large; an effect the other way counts as inactive or inconclusive.

Columns and labels:
[1] = biological target: Cellular tumor antigen p53 (Homo sapiens) (UniProt P04637); assay: Primary qHTS for small molecule compounds that upregulate eGFP-tagged delta133p53alpha (in N-terminal) cells. (AID 2060322); conditions: NCI-H358 eGFP-delta133p53alpha fluorescence, 24 h; activation: stronger effect = higher value;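 note: 0% = DMSO vehicle and 100% = reference activator; nearly all actives have a fitted effect of over 75% in size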
Summary of the method: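 NCI-H358 cells pre-induced 24 h with 10 ng/ml doxycycline to express N-terminal eGFP-delta133p53alpha, then dosed 24 h at 37C without doxycycline; fixed, Hoechst-stained, GFP intensity by laser scanning cytometry, normalized to DMSO (0%) and 57.5 uM 5-azacytidine (100%).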

[2] = biological target: Aldehyde dehydrogenase, mitochondrial (Homo sapiens) (UniProt P05091); assay: qHTS for Inhibitors of the Aldehyde Dehydrogenase Family (ALDH2) Primary screen (AID 2061308); conditions: ALDH2 enzyme inhibition qHTS, 1536-well; series mostly up to 56 µM;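 note: plate controls were vehicle for no effect and reference inhibitor for full effect; nearly all actives have a fitted effect of over 55% in size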
[3] = biological target: Retinaldehyde dehydrogenase 3 (Homo sapiens) (UniProt P47895); assay: qHTS for Inhibitors of the Aldehyde Dehydrogenase Family (ALDH1A3) Primary screen (AID 2061315); conditions: ALDH inhibition qHTS; series mostly up to 56 µM;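 note: plate controls were DMSO vehicle for no effect and reference inhibitor for full effect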
[4] = BET inhibitor-based combinations targeting novel dependencies in MECOM-rearranged (r) AML: SET-2 cell line (AID 2202231); conditions: SET-2 AML cells viability, CellTiter-Glo luminescence, 48 h; viability: stronger effect = lower value, concentration not given here; note: nearly all actives have a fitted effect of over 35% in size; note: potency is the fitted concentration of half-maximal effect;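 for viability: plate controls were DMSO treated cells for no effect and wells without cells for full effect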
Summary of the method: (§1)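 AML cell lines seeded at 500 cells/well, treated with 11-point dose curves for 48 h. Viability by CellTiter-Glo luminescence, normalised to DMSO and empty wells; activity expressed as AUC and per-cell-line Z-transformed AUC.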

[5] = BET inhibitor-based combinations targeting novel dependencies in MECOM-rearranged (r) AML: MV-4-11 cell line (AID 2202233); conditions: MV-4-11 AML viability, CellTiter-Glo luminescence, 48 h; series mostly up to 46 µM; note: nearly all actives have a fitted effect of over 45% in size; note: potency is the fitted concentration of half-maximal effect
Summary of the method: (§2)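 Cells at 500/well were exposed for 48 hr to MIPE v5.0 drugs as 11-point dose curves. Viability was read by CellTiter-Glo luminescence and normalized to DMSO and empty-well controls. Activity was expressed as AUC and per-cell-line Z-AUC.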

[6] = BET inhibitor-based combinations targeting novel dependencies in MECOM-rearranged (r) AML: HNT-34 cell line (AID 2202234); conditions: HNT-34 AML viability, CellTiter-Glo luminescence, 48 h; series mostly up to 46 µM; note: nearly all actives have a fitted effect of over 35% in size; note: potency is the fitted concentration of half-maximal effect
Summary of the method: as §2

[7] = BET inhibitor-based combinations targeting novel dependencies in MECOM-rearranged (r) AML: UCSD-AML1 cell line (AID 2202235); conditions: UCSD-AML1 AML cells viability, CellTiter-Glo, 48 h; series mostly up to 46 µM; note: nearly all actives have a fitted effect of over 40% in size; note: potency is the fitted concentration of half-maximal effect
Summary of the method: as §2

[8] = BET inhibitor-based combinations targeting novel dependencies in MECOM-rearranged (r) AML: AML-191 cell line (AID 2202236; note: nearly all actives have a fitted effect of over 35% in size; note: potency is the fitted concentration of half-maximal effect); conditions: AML-191 viability, CellTiter-Glo luminescence, 48 h; series mostly up to 46 µM
Summary of the method: as §1

[9] = BET inhibitor-based combinations targeting novel dependencies in MECOM-rearranged (r) AML: AML-194 cell line (AID 2202237; note: nearly all actives have a fitted effect of over 40% in size; note: potency is the fitted concentration of half-maximal effect); conditions: AML-194 (MECOM-r AML) viability, CellTiter-Glo, 48 h; series mostly up to 46 µM
Summary of the method: as §1

Cellular tumor antigen p53 (Homo sapiens), sequence (P04637 whole entry, looked up): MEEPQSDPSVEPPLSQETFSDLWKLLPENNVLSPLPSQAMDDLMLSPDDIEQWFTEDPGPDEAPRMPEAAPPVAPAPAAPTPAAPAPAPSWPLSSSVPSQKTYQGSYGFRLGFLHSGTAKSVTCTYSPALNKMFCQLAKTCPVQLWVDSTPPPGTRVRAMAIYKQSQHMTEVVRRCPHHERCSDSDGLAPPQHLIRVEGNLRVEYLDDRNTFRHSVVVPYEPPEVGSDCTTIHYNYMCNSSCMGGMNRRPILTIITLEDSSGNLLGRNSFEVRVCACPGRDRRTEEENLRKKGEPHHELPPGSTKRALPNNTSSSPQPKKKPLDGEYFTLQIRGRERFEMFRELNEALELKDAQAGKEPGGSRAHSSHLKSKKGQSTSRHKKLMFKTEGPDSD

CC[C@H](C)C(=O)O[C@H]1C[C@@H](C)C=C2C=C[C@H](C)[C@H](CC[C@@H]3C[C@@H](O)CC(=O)O3)[C@H]21
inactive: activation [1] -14.1% and 11.5% and 5.34% | Potency [2] | Potency [3] | viability [4] 109% | Potency [9]
active: Potency [5] 10.5 µM | Potency [6] 5.9 µM | Potency [7] 9.34 µM | Potency [8] 10.5 µM

NC(=O)c1cnc(-c2ccc(C3(N)CCC3)cc2)c(-c2ccccc2)c1
active: Potency [5] 3.32 µM | Potency [7] 1.32 µM
inactive: activation [1] 29% and -2.68% | Potency [2] | Potency [3] | viability [4] 104% | Potency [8] | Potency [9]

CCOc1ccn(-c2ccc(F)cc2)c(=O)c1C(=O)Nc1ccc(Oc2ccnc(N)c2Cl)c(F)c1
inactive: activation [1] 49.1% | Potency [2] | Potency [3] | viability [4] 104% | Potency [7]
active: Potency [5] 1.48 µM | Potency [6] 11.8 µM | Potency [8] 8.33 µM

CCCOc1ccn2c(C(C)=O)cc(-c3ccccc3S(C)(=O)=O)c2c1
active: Potency [5] 18.6 µM | Potency [6] 18.6 µM | Potency [8] 18.6 µM
inactive: activation [1] -0.333% | Potency [2] | Potency [3] | viability [4] 93% | Potency [7] | Potency [9]

CC(C)[C@H](CO)Nc1nc(Nc2ccc(C(=O)O)c(Cl)c2)c2ncn(C(C)C)c2n1
inactive: activation [1] 6.33% | Potency [2] | Potency [3] | viability [4] 109% | Potency [6] | Potency [7] | Potency [8] | Potency [9]

CCN(CCO)CCCOc1ccc2c(Nc3cc(CC(=O)Nc4cccc(F)c4)[nH]n3)ncnc2c1
active: Potency [5] 0.0525 µM | Potency [8] 0.0934 µM
inactive: activation [1] -6.72% and 29.5% | Potency [2] | Potency [3] | viability [4] 100%

CC1c2ccccc2CN1NC(=O)c1ccc(Cl)c(S(N)(=O)=O)c1 (stereo not given)
inactive: activation [1] 6.69% | Potency [2] | Potency [3] | viability [4] 109% | Potency [5] | Potency [6] | Potency [7] | Potency [8] | Potency [9]

c1ccc(-c2oc3ncnc(NC[C@@H]4CCCO4)c3c2-c2ccccc2)cc1
inactive: activation [1] 5.12% and -14.3% | Potency [2] | Potency [3] | viability [4] 86.5% | Potency [5] | Potency [6] | Potency [7] | Potency [9]

Cn1cc(-c2c[nH]c3ncnc(N4CCOCC4)c23)cn1
inactive: activation [1] -7.14% | Potency [2] | Potency [3] | viability [4] 112% | Potency [7] | Potency [9]
active: Potency [5] 11.8 µM | Potency [8] 20.9 µM

COc1ccc(-c2cnc3c(-c4cccc5ncccc45)cnn3c2)cc1
inactive: activation [1] 16.1% | Potency [2] | Potency [3] | viability [4] 119% | Potency [6] | Potency [7] | Potency [8] | Potency [9]
active: Potency [5] 7.42 µM

O=C(NOCC(O)CO)c1ccc(F)c(F)c1Nc1ccc(I)cc1F (stereo not given)
inactive: activation [1] 0.955% | Potency [2] | Potency [3] | viability [4] 80.7%
active: Potency [6] 0.209 µM

O=C(NCCCNC(=O)c1ccc[nH]c1=O)c1cc(-c2ccccc2)on1
active: Potency [4] 13.2 µM | Potency [5] 8.33 µM | Potency [9] 14.8 µM
inactive: activation [1] -2.33% | Potency [2] | Potency [3]

CS(=O)(=O)N(Cc1ccco1)CC(O)Cn1c2ccccc2c2ccccc21 (stereo not given)
inactive: activation [1] -2.66% | Potency [2] | Potency [3] | viability [4] 98.8% | Potency [6] | Potency [7] | Potency [8] | Potency [9]

COc1ccc(C(=O)C2CCN(CC(=O)N(Cc3nc4c(c(=O)[nH]3)COCC4)CC3CC3)CC2)cc1
inactive: activation [1] 25.7% | Potency [2] | Potency [3] | viability [4] 110% | Potency [5] | Potency [6] | Potency [7] | Potency [9]

CN1CCN(c2ccc(-c3cccc(CN4CCOCC4)c3)cc2NC(=O)c2c[nH]c(=O)cc2C(F)(F)F)CC1
inactive: activation [1] -14.5% | Potency [2] | Potency [3] | viability [4] 120% | Potency [6] | Potency [7] | Potency [8] | Potency [9]
active: Potency [5] 12.9 µM

CN(C)CCOc1cc(-c2cn[nH]c2)ccc1NC(=O)C1COc2ccccc2O1 (stereo not given)
inactive: activation [1] -38.5% and -11.6% | Potency [2] | Potency [3] | viability [4] 92.6% | Potency [6] | Potency [7]
active: Potency [8] 5.9 µM

CC(C)c1noc(N2CCC(COc3ccc(-c4ccc(S(C)(=O)=O)cc4)nc3)CC2)n1
inactive: activation [1] -0.134% and -12.9% | Potency [2] | Potency [3] | Potency [6] | Potency [7] | Potency [9]
active: Potency [4] 11.8 µM | Potency [5] 2.35 µM

O=C(Nc1ccc(S(=O)(=O)N2CCOCC2)cc1)c1cc(Cl)ccc1NS(=O)(=O)c1ccc(Cl)s1
inactive: activation [1] 0.837% | Potency [2] | Potency [3] | viability [4] 98.4% | Potency [5] | Potency [7] | Potency [9]
